These results are taken from PubChem BioAssay AID602360 (National Center for Advancing Translational Sciences (NCATS), 2012).

Results filed as inconclusive are left out. Unmarked numbers belong to inactive results. Activity calls are given as the source filed them. Calls come from the whole dose curve; as a rule, active = well fitted curve in the direction sought with a large enough effect; inconclusive = small, poorly fitted or top-dose-only effect, or another doubt; inactive = no such curve, though single readings can be large or run the other way.

In the assay the target is Holo-[acyl-carrier-protein] synthase (Bacillus subtilis (strain 168)) (UniProt P96618). Briefly: qHTS Assay for Inhibitors of Bacillus subtilis AcpS phosphopantetheinyl transferase (PPTase): SAR. The conditions noted are these: purified B. subtilis AcpS enzyme; Potency: PPTase activity; series mostly up to 57.1 µM; activity change, negative = inhibition: at the top concentration. The source says:
The covalent attachment of a phosphopantetheinyl (4'-PP) arm to a variety of synthases and other proteins is a key posttranslational protein modification. The 4'-PP is installed on the proteins post-translationally from coenzyme A (CoA) on a conserved serine residue by action of phosphopantetheinyl transferase (PPTase) enzymes. Phosphopantetheinylation is essential for synthase activity, and removal of the PPTase gene precludes natural product synthesis in microorganisms, or in the case of fatty acid biosynthesis, renders the organism unviable. PPTase enzymes belong to a distinct structural superfamily. Within bacteria, these enzymes are grouped into two classes based upon primary structure, the AcpS-Type and Sfp-Type PPTases.
Sfp-type PPTases, corresponding to an activator of surfactin production in Bacillus subtilis, are responsible for modifying type I polyketide and nonribosomal peptide synthases of prokaryotes. Sfp-type PPTases are responsible for the activation of a variety of pathogen-associated virulence factors. Among these compounds are toxins such as mycolactone from Mycobacterium ulcerans, siderophores such as vibriobactin from Vibrio cholerae or mycobactin from Mycobacterium tuberculosis, as well as the mycolic acids which form the waxy cell wall of Mycobacteria. The biosyntheses of these natural products are considered attractive targets for drug design.
In search of small molecule Sfp-PPTase inhibitors, a fluorescence quenching assay was developed for detection of Bacillus subtilis Sfp-PPTase enzymatic activity in a miniaturized high-throughput format. The consensus ybbr acceptor peptide […] was N-terminally labeled with Black Hole Quencher-2 (BHQ-2) and used in combination with rhodamine-labeled coenzyme A as a co-substrate.
This project seeks to identify Sfp-PPTase inhibitors. This assay sought to determine the activity of these compounds with holo-acyl carrier protein synthase (AcpS) from E. coli, the canonical representative of the AcpS-PPTase subgrouping (vide supra). The evaluation utilized the qHTS assay format, with the only change being direct substitution of the enzyme.
NIH Chemical Genomics Center [NCGC]
NIH Molecular Libraries Probe Centers Network [MLPCN]
Assay Submitter (PI): Michale Burkart, University of California, San Diego
The assay was performed in a buffer consisting of 50mM HEPES-Na pH 7.6, 10mM MgCl2, 0.01% Nonidet P-40, and 0.01% BSA. Reagents (3 uL) were dispensed into a 1536-well black solid bottom plate (100 nM AcpS PPTase incolumns 1, 2, 5 through 48; buffer sans enzyme in columns 3 &4). DMSO solution of test articles (23 nL) were transferred via Kalypsys pintool equipped with 1,536-pin array. Following a room temperature incubation (15 min), enzyme reactions were initiated by the addition of substrate (1 uL , final concentration in the plte for rhodamine-CoA and BHQ-2-YbbR 5 uM and 12.5 uM, respectively). The plate was then centrifuged (15 s, 1000 rpm), and the fluorescence intensity recorded on a ViewLux High-throughput CCD imager (Perkin-Elmer, 525 nm excitation and 598 nm emission). The plate was then incubated at room temperature (30 min), after which a second read on the ViewLux was recorded. The fluorescence intensity difference over the 30-minute period was used to calculate the respective reaction rate for each well.
As to `CSC(Cc1ccc(Cl)cc1)C(=O)Nc1ccc(Cl)cc1C(=O)O` (configuration not stated), the “activity change, negative = inhibition” value is 1.84%.

Consider `Cc1ccnc(NC(=S)N2CCN(c3cc(C(F)(F)F)cc(C(F)(F)F)c3)CC2)c1`, for which the Potency is 4.57 µM (active).

For `Cc1ccnc(NC(=S)Nc2cccc(C(F)(F)F)c2)c1`, the “activity change, negative = inhibition” value is -5.9%.

With `Cc1cc(C)nc(NC(=S)N2CCN(c3ncccc3C#N)CC2)c1`, the “activity change, negative = inhibition” value was -7.03%.

As for `Cc1cc(C)nc(NC(=S)N2CCN(c3ccc([N+](=O)[O-])cc3Cl)CC2)c1`, the Potency is 6.46 µM (active).

Regarding `FC(F)(F)c1cc(N2CCN(C(=S)Nc3cc(Cl)ccn3)CC2)cc(C(F)(F)F)c1`, the “activity change, negative = inhibition” value is 10.1%.

Turning to `Cc1ccnc(NC(=S)N2CCCc3ccc(C(F)(F)F)cc32)c1`, the “activity change, negative = inhibition” value was 1.85%.

For `Cc1nc(CN(C)c2ncnc3ccc(-c4ccc5[nH]ncc5c4)cc23)cs1`, the “activity change, negative = inhibition” value was 55.2%.

On to `Cc1ccnc(N=C(N)N2CCN(c3cccc(C(F)(F)F)c3)CC2)c1`, for which the “activity change, negative = inhibition” value is 15.1%.

On to `COc1cccc(NC(=S)N2CCN(c3cc(Cl)cc(Cl)c3)CC2)n1`, for which the “activity change, negative = inhibition” value is 8.03%.

As to `Cc1ccnc(NC(=S)N[C@@H]2CCN(c3cccc(C(F)(F)F)c3)C2)c1`, the “activity change, negative = inhibition” value was -1.64%.

As to `CC(Cc1ccccc1)C(=O)Nc1ccc(Cl)cc1C(=O)O` (configuration not stated), the “activity change, negative = inhibition” value was -11.5%.
